Results as given in PubChem BioAssay (NCATS).
Results filed as inconclusive are left out. Active and inactive are the calls of the source. Calls come from the whole dose curve; as a rule, active = well fitted inhibition curve with a large enough effect; inconclusive = small, poorly fitted or top-dose-only effect; inactive = flat fitted curve, though single readings scatter.

The compounds below were run against Calcium and integrin-binding protein 1 (Homo sapiens) (UniProt Q99828) (assay: Primary qHTS for Identification of Calcium Integrin Binding Protein 1 (CIB1) Competitor (AID 1508620;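 note: GST tagged CIB1 binding a fluorescein labelled alphaIIb integrin peptide tracer; top concentration of the series differs between compounds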)). Conditions: CIB1-GST / FITC-alphaIIb peptide fluorescence polarization; series mostly up to 114 µM; activity change, negative = inhibition: at the top concentration.
Sequence of Calcium and integrin-binding protein 1 (Homo sapiens) (Q99828 whole entry, looked up): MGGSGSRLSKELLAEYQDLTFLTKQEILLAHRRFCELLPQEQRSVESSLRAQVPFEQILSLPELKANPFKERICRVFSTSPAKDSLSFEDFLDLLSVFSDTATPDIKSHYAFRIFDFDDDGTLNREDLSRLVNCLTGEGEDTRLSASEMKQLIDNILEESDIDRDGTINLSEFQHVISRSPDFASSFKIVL
Summary of the method: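 Fluorescence polarization competition: CIB1-GST (1 uM final) preincubated with compound 15 min at room temperature, then FITC-labeled alphaIIb peptide (100 nM final) added for another 15 min. Polarization read at Ex 480/Em 540.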
% is set by controls: 0 for no effect and ±100 for the full control effect.

Row | Structure (SMILES) | Potency | activity change, negative = inhibition
1 | Cc1cc(C)nc(NC(=S)N2CCN(c3ncccc3C(F)(F)F)CC2)c1 | inactive | 
2 | COc1ccc(C2Nc3ccccc3C(=O)N2CCO)cc1COc1c(C)cc(NC(C)=O)cc1C (stereo not given) |  | 0.838% (inactive)
3 | N#Cc1nc(Nc2cccc(C(F)(F)F)c2)nc(NC2CCCC2)n1 |  | 3.98% (inactive)
4 | Nc1ccc(-c2ccc(NC(=O)c3cccs3)cn2)cc1 |  | 1.3% (inactive)
5 | O=c1c(Nc2ccc(Br)c(Br)c2)c(Nc2nnc(-c3ccncc3)s2)c1=O |  | -24.5% (inactive)
6 | Cc1cc(C)nc(NC(=S)N2CCN(c3ncnc4sccc34)CC2)c1 |  | 0.224% (inactive)
7 | O=S1(=O)N=C(Oc2ccccc2Br)c2ccccc21 |  | -1.04% (inactive)
8 | Cc1noc(C)c1-c1ccc2ncnc(NCc3ccc(-c4ccccc4)cc3)c2c1 |  | 4.23% (inactive)
9 | Cc1nnc(-c2cnn(C)c2N)n1Cc1cncn1C |  | 1.68% (inactive)
10 | COc1cc(F)c(S(=O)(=O)N2CCCN(S(=O)(=O)c3cccc(N)c3)CC2)c(F)c1 |  | 0.481% (inactive)
11 | CCC(=O)NC(c1cc(Cl)c2cccnc2c1O)C1CC1 (stereo not given) |  | -9.27% (inactive)
12 | Cc1cc(-c2nnc3n2CCCC3)c(C)n1-c1ccccc1 |  | 0.923% (inactive)
13 | NC(=O)c1c(NC(=O)C2CCCO2)sc2c1CCCC2 (stereo not given) |  | -5.74% (inactive)
14 | COc1ccc(CNc2ccc(-c3nc4ccccc4[nH]3)cc2)cc1OC |  | -9.71% (inactive)
15 | O=C1NS(=O)(=O)c2cc(Cl)ccc21 |  | -0.262% (inactive)
16 | Cc1cc(C)nc(NC(=S)N2CCN(Cc3c(F)cccc3Cl)CC2)c1 |  | -7.31% (inactive)
17 | CCOC(=O)c1ccoc1-c1ccc2ncnc(NCc3csc(C)n3)c2c1 |  | -3.63% (inactive)
18 | COc1cc(Cl)c(C)cc1NC(=O)C(OC(=O)CNC(=O)c1ccccc1)c1ccccc1 (stereo not given) |  | 3.42% (inactive)
19 | COc1ccc(C2=Nn3c(nnc3-c3ccc(OC)cc3)SC2)cc1 |  | 2.94% (inactive)
20 | Cn1nnnc1Sc1ncnc2scc(-c3ccc(N)cc3)c12 |  | 1.53% (inactive)

Row | Structure (SMILES) | Potency | activity change, negative = inhibition
21 | Cc1cc2c(s1)c1c(C)nn(Cc3ccccc3F)c(=O)c1n2C |  | 2.25% (inactive)
22 | NC(=O)C1CCN(c2nccc(-c3ccc4c(c3)OCCCO4)n2)CC1 |  | -9.25% (inactive)
23 | CC(C)Oc1cccc(-c2csc(N3CCC(C(N)=O)CC3)n2)c1 |  | 1.35% [at 384 µM] (inactive)
24 | Cc1ccc(CNc2ncnc3ccc(-c4ccoc4)cc23)o1 |  | -16% (inactive)
25 | FC(F)(F)c1cc(-c2ccc(CNc3nc(-c4ccccc4C(F)(F)F)nc4ccccc34)cc2)ccc1Cl |  | 5.16% (inactive)
26 | O=C1CN(S(=O)(=O)c2c(F)cccc2F)CCN1S(=O)(=O)c1ccc2c(c1)OCCO2 |  | 7.19% (inactive)
27 | Cc1cc(C)nc(Nc2nnc(N3CCN(c4cccc(C(F)(F)F)c4)CC3)s2)c1 |  | -0.547% (inactive)
28 | Cc1cc(C)n2ncc(C(=O)NC3CCCCC3)c2n1 |  | 1.89% (inactive)
29 | COc1ccnc(NC(=S)N2CCN(c3ccc(Cl)cc3Cl)CC2)c1 |  | -10.9% (inactive)
30 | CC(=O)Nc1sc2c(c1-c1nc3ccccc3s1)CCN(C(C)=O)C2 |  | -17.1% (inactive)
31 | Cc1ccc(C)c(SC2CS(=O)(=O)c3ccccc32)c1 (stereo not given) |  | 1.28% (inactive)
32 | CC(=O)Nc1sc2c(c1-c1cnn(C(C)=O)c1)CCNC2 |  | 0.0416% (inactive)
33 | CCOc1ccc(CCNC(=O)c2cc3sccc3n2Cc2cccc(C)c2)cc1OCC |  | 3.52% (inactive)
34 | O=C(c1ccc2c(c1)ncn2-c1ccccc1)N1CCCCC1 |  | 2.05% (inactive)
35 | CN(C)CCCNc1ccc(NC(=O)c2cccs2)cn1 |  | 0.751% (inactive)
36 | N#Cc1nc(Nc2ccc(-c3ccccc3)cc2)nc(NC2CCCC2)n1 |  | 6.24% (inactive)
37 | O=C(Nc1ccc(Cl)c(Cl)c1)Nc1nnc(-c2ccc(F)cc2)s1 |  | 3.35% (inactive)
38 | Cc1cn([C@H]2C[C@H](N[S+](=O)([O-])Cc3ccc([N+](=O)[O-])cc3)[C@@H](CO)O2)c(=O)[nH]c1=O |  | -2.79% (inactive)
39 | Cc1ccc(NC(=O)CN2C(=O)N/C(=C\c3cccn3-c3ccc([S+](N)(=O)[O-])cc3)C2=O)cc1 |  | -5.38% (inactive)
40 | O=C(O)c1ccc(O)c2ncc(-c3ccc(C(=O)N4CCNCC4)cc3)cc12 |  | -2.37% (inactive)
